Laboratory results reported in ChEMBL document CHEMBL3988442, “University of Dundee, Small-Polar-MMV Screening Library” (2021).
The campaign covered roughly 38,000 compounds. About 1,200 (3.2%) showed an effect of 50% or more. The median lay at about -58%. The list comes from a sample in which strong results are over-represented; it also holds similar structures and randomly drawn compounds.

system: Plasmodium falciparum; test: Calibr Malaria Delayed Death Assay SOP; format: functional, organism-based; set-up: scale not given: in the data most compounds retested in dose-response had high values; conditions: concentration 4.99e-06 (unit not given; other assays of the set use mol/L)

SMILES	Percent Effect [%]
COCCN1CCN(CCCS(C)(=O)=O)CC1C (stereo not given)	-45.99
O=S(=O)(c1ccc(-c2cnco2)cc1)N1CCCC(O)(CO)CC1 (stereo not given)	-42.75
Cl.NCC1(c2cccc(Br)c2)CCOCC1	78.65
CN(Cc1ccccc1-n1cccn1)c1nc(N)nc2c1CCNCC2	-16.16
CN(Cc1cccnc1)C1CC2(CCN(C(=O)c3ccnnc3)CC2)C1	-29.79
CC(C)(CNC(=O)C1(c2cccc(Br)c2)CCOCC1)C(=O)O	-116.6
COc1cc(CN2CCCCCC2c2cccs2)cc(OC)c1O (stereo not given)	-97.62
COc1cc(F)ccc1N(C)Cc1cccnc1	-76.29
CNC(=O)CN1CCC(OCc2ccc(Cl)c(Cl)c2)CC1	0.3675
CN1CCCC2(CCN(C(=O)c3ccncc3)C2)C1 (stereo not given)	-70.03
Cc1cc(NC(=O)NCCOc2ccc(Cl)cn2)no1	-49.88
Cc1cc(C(C)(O)CNC(=O)CCn2ccnc2C(C)C)c(C)o1 (stereo not given)	-18.43
CCSc1ncc(-c2cc(C3CCC3)nc(N)c2C#N)cn1	-33.43
Cc1cc(NCCNc2cccnc2)nc(-c2ccccc2O)n1	-179.2
CN1CCC2(CCCN(S(=O)(=O)c3ccc(-c4cnco4)s3)C2)C1 (stereo not given)	50.7
COc1cccc(CN2CCCCCC2c2cccs2)c1O (stereo not given)	1.572
Cc1cccc(C)c1OCCCN1CCN(CC2CCCO2)CC1 (stereo not given)	11.15
N[C@H]1CN(S(=O)(=O)c2ccccc2)C[C@@H]1C1CC1	-1.115
COc1ncccc1CN1C[C@@H]2COC[C@]2(COc2cccnc2)C1.O=C(O)C(F)(F)F.O=C(O)C(F)(F)F.O=C(O)C(F)(F)F	-33.52
COc1cccc(CN2CCCCCC2c2cccc(C)c2)c1O (stereo not given)	56.55
CC(C)C(NC(=O)N1CCS(=O)(=O)CC1)c1ccccc1Cl (stereo not given)	-66.72
Cc1cccc(-n2ncc3c(=O)n(CCN4CCCCC4)cnc32)c1C	-32.3
COc1ccc(-n2ccc(C(=O)NCCN3CCCC(C)C3)n2)cc1 (stereo not given)	4.937
O=C(c1cccnc1SCc1ccccc1)N1CCOCC1	-36.51
Cc1cnn(C2CN(CC(=O)NCc3ccccn3)C2)c1	-188.5
OC1CCN(c2ccnc3c(F)cc(Br)cc23)CC1	-18.79
CN(C)CCCn1ccnc1C1CCCN(c2ncc(Cl)cc2F)C1 (stereo not given)	83.94

SMILES	Percent Effect [%]
COCCCN(CCOC)C(=O)Nc1ccccc1Br	-3.396
CCOC(=O)COc1nc(CC(C)C)c2c(c1C#N)CCC2	-73.52
CN(CCCOc1ccccc1)C(=O)c1csc(-c2nnc[nH]2)n1	76.91
O=C(O)CCc1nc2nccc(-c3ccc(F)cc3)n2n1	-150.8
Cc1cnn(CC(=O)N(CC2CN(C)CCO2)c2nccs2)c1 (stereo not given)	-66.52
CCOc1ccc(-c2cc(CCN)ccc2OC)cc1	-62.01
Cc1nccn1CCCC(=O)N1CCC2(CCC(=O)N(C(C)C)C2)CC1	-32.26
Cc1ccccc1CN1CCC(NCC2CNc3ccnn3C2)CC1 (stereo not given)	66.35
CC(C)CC(C)NC1CCN(c2ccc(-c3cscn3)cc2)CC1 (stereo not given)	-115.7
CN1CCN(S(=O)(=O)c2ccc(Cl)c(Cl)c2)c2cnccc21	89.32
COc1ccccc1CCNC(=O)NCC(=O)Nc1cccnc1	-188.8
COCCCNC(=O)c1cc(-c2cnc(N3CCOCC3)nc2)cn1C.O=C(O)C(F)(F)F	-55.95
CCCN1CCN(c2ccc(-c3nc(C)no3)cn2)CC1	-136.9
CC(=O)N(C)c1nc(Cn2nnnc2C(C)C)cs1	-150.3
COCCCN1CCCN(C(C)C(=O)Nc2cccc(I)c2)CC1 (stereo not given)	89.66
COc1cccc(CNC(=O)c2cc(C)nc(N3CCCC3)n2)c1	-64.99
COc1cccc(CN2CCCCCC2c2cccc(F)c2)c1O (stereo not given)	55.91
CCCn1ncc(CN(CCN(C)C)Cc2ccsc2)c1C	54.25
COc1ccc(-c2cc(CN)ccc2F)c(OC)c1OC	12.18
CC1c2ncc(Cn3cccn3)n2CCN1S(C)(=O)=O.O=C(O)C(F)(F)F (stereo not given)	-110.2
O=C(O)C(F)(F)F.O=C1N(CC2CC2)CCC12CCN(c1ncccn1)CC2	4.695
O=C(Cn1c(=O)oc2ccccc21)NCC1(O)CCc2ccccc21 (stereo not given)	-139.2
O=S(=O)(NC[C@H]1C[C@@H]2CCN1C[C@@H]2CN1CCOCC1)c1ccccc1	-72.09
Fc1cc(Cl)cnc1N1CCCC(c2nccn2CC2CC2)C1 (stereo not given)	3.7
N#Cc1c(Cl)nsc1NCCCN1C(=O)COc2ccccc21	55.67
O=C(O)C(F)(F)F.O=C(c1cccnc1)N1CCC2(CC1)CC(Oc1ccccc1)CO2 (stereo not given)	-74.94
O=C(c1cc(C2CC2)no1)N1C[C@H]2CC[C@@H]1CN(Cc1ccccn1)C2	5.083

SMILES	Percent Effect [%]
CN(C)CC(=O)N1CCc2ncnc(-c3cncnc3)c2CC1.O=C(O)C(F)(F)F	-41.61
Cc1ccc(CN(Cc2ccncc2)C2CCN(C)CC2)s1	33.34
O=C(O)C(F)(F)F.O=C1C[C@H]2[C@@H](CCN2C(=O)c2ccoc2)N1CCN1CCOCC1	-16.54
Cc1ncnc(N2CCCN(c3nc4ccccc4s3)CC2)c1C	-444.8
O=C(C1CCC2(CCN(Cc3cccnc3)CC2)CO1)N1CCCC1.O=C(O)C(F)(F)F.O=C(O)C(F)(F)F (stereo not given)	-51.34
CC(C)c1nc(C2CCCN2C(=O)CCn2cncn2)no1 (stereo not given)	-126.6
O=C(O)C(F)(F)F.O=C(O)C(F)(F)F.O=C(O)C(F)(F)F.c1cc(COC[C@]23COC[C@H]2CN(Cc2ccncc2)C3)ccn1	-128.8
c1ccc2sc(N3CCN(c4ncnc5c4CCC5)CC3)nc2c1	-56.68
Cc1cc(CN(C)C(=O)C(c2ccccc2)N2CCSCC2)no1 (stereo not given)	-62.62
Cc1ccc(CNC(=O)c2cc(C)n(C)n2)o1	-43.25
Cc1csc(CNC(=O)NCC(C)Cn2nc(C)cc2C)n1 (stereo not given)	-114.8
CNC(C)Cc1ccccc1Sc1ccc(O)cc1.Cl (stereo not given)	87.88
COc1c(CNCc2cccc(Cn3cccn3)c2)c(C)nn1C	6.408
CCn1ncc2c1C(COC)CN(Cc1ccc(C)o1)C2 (stereo not given)	-90.58
Cc1noc(C2CCC3(CCN(C(=O)c4ccncn4)CC3)O2)n1 (stereo not given)	-45.98
O=C(c1cccnc1SC/C=C/c1ccccc1)N1CCOCC(O)C1 (stereo not given)	53.57
Cc1c[nH]c(C(=O)N2CCCC2c2ccc(C(=O)N3CCSCC3)s2)n1 (stereo not given)	-168.9
Cc1nc[nH]c1CN1CCC(C2CCN(CCc3ccccc3)C2)CC1 (stereo not given)	9.569
CN(Cc1cccnc1)c1nc(-c2ccccn2)nc2c1CCNCC2	53.3
COc1ccccc1CN1C[C@@H]2COC[C@]2(COCc2ccncc2)C1.O=C(O)C(F)(F)F.O=C(O)C(F)(F)F	53.03
O=C(O)C(F)(F)F.O=C1COC2(CCN(c3ncccn3)CC2)CN1Cc1ccccn1	-77.45
CCCNc1ncc(-c2cc(C3CC3)nc(N)c2C#N)cn1	54.19
O=C(CN1C[C@H]2CC[C@@H]1CN(Cc1ccccn1)C2)Nc1ccccc1	82.97
COc1ccc(-c2ccnc(N)c2)c(OC)c1	-94.95
Cc1nc(N2CCN(C)CC2)ncc1C(=O)N1CCCCCC1	-28.58
O=C(c1cccnc1-c1ccoc1)N1C[C@H]2CC[C@@H]1C2	6.669
c1ccc2sc(N3CCCN(c4ncnc5c4CCNC5)CC3)nc2c1	85.14

SMILES	Percent Effect [%]
CC(C)c1cc(C(=O)N2C[C@H]3CC[C@@H]2CN(Cc2ccccn2)C3)no1	-200.1
CC(C)n1cc(-c2nc3cc(S(=O)(=O)N4CCCC4)ccc3n2C)cn1	-92.66
N#Cc1cnc(NCCCN2C(=O)COc3ccccc32)c(Cl)c1	-83.56
CCC(CNC(=O)c1cc(OC)ccc1Br)N1CCc2ccccc2C1 (stereo not given)	0.2059
NCC1Cc2cc(-c3nccc(N4CCC(O)CC4)n3)cc(F)c2O1 (stereo not given)	83
O=C(c1cccnc1O)N(CCO)Cc1cc(Br)ccc1F	-29.02
NCC1(c2cccc(C(F)(F)F)c2)CCC1	23
NC(=O)Cc1ccc(OCc2noc(C(=O)N3CCCC3)n2)cc1	-126.1
O=C(O)C(F)(F)F.c1cncc(-c2ccc3c(c2)C2(CC3)CCN(c3nncs3)CC2)c1	21.42
CN(C)C(=O)CCc1cncc(C2CCCN2Cc2ccccn2)n1 (stereo not given)	-28.93
CCS(=O)(=O)NCc1cccnc1N1CCCC(O)C1 (stereo not given)	-44.06
COCCNC(=O)c1cccnc1Oc1ccc(Cl)cc1	-11.3
O=C(O)C(F)(F)F.c1cnc(N2CCC3(CC2)CN(CC2CC2)c2ccccc23)nc1	85.9
Cc1ccccc1C(C(=O)NCCn1cccc1)N(C)C (stereo not given)	36.37
CCCC(O)CN1CCC(=O)N(C)Cc2cc(F)ccc21 (stereo not given)	-57.01
COCCNC(=O)N1CCCCC1CNC(=O)Nc1ccccc1 (stereo not given)	-90.53
Cc1ccccc1C(C(=O)NCCN1CCC(CO)CC1)N(C)C (stereo not given)	-106.7
Cc1cccc(C2CCCCCN2Cc2cn(C)nc2C)c1 (stereo not given)	32.86
COc1ccc(CCN)cc1-c1ccc(C(N)=O)cc1	6.686
CN(C)CC(=O)N1CCC2(CCc3ccc(-c4ccncc4)cc32)CC1.O=C(O)C(F)(F)F.O=C(O)C(F)(F)F	-49.14
CC(=O)N1CCc2c(nc(-c3ccccn3)nc2N(C)CC(O)CO)C1 (stereo not given)	-23.68
Cc1cc(C)c2cc(CNC(C)C)c3nn(C)c(=O)n3c2c1	20.42
CN1CCN(S(=O)(=O)c2cccc(F)c2)c2cnccc21	11.1
OCc1ccccc1CNCC1CNc2ccnn2C1 (stereo not given)	-1.893
